The panel holds about 79,000 compounds, 15% with a hit somewhere; the sample as a whole holds those more often. Unmarked numbers belong to inactive results. Activity calls are given as the source filed them. Cut-off read from the data, not from the text of the source: active = growth inhibition above about 70%; inactive = the rest.
Assay: NCI Yeast Anticancer Drug Screen. Data for the cln2 rad14 strain (AID 165);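 note: 0% = growth equal to vehicle treated cultures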
Conditions: S. cerevisiae cln2 rad14 strain, at 50.0 µM (retest, dose inferred, filed as 5.0), active compounds read high
Outline: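 Readout is yeast growth inhibition versus vehicle-treated controls, using a strain with cln2 and rad14 alterations exposed to compound.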

Row | Structure (SMILES) | growth inhibition
1 | CCCCCCCCCCC(NC(C)=O)(C(=O)OCC)C(=O)OCC | 99% (active)
2 | Cc1nc2c(cnn2C)cc1CCc1ccccc1 | 50%
3 | CCc1cccc(C)c1NC(=O)C(=O)CC(=O)c1ccccc1Cl | 5%
4 | COc1nc(N)c(N=O)c(OCc2ccccc2)n1 | 98% (active)
5 | O=C1O/C(=C2\OC(=O)c3ccccc32)c2ccccc21 | 3%
6 | Cc1ccc(O)c(C(C)(C)c2ccccc2)c1 | 90% (active)
7 | CCOC(=O)NN(C(=O)OCC)c1ccc(N=Nc2ccc(OC)cc2)n1C | 70% (active)
8 | S=C(NCc1ccccc1)[S][Sb]([S]C(=S)NCc1ccccc1)[c]1ccccc1 | 89% (active)
9 | O=CCCCc1cc2c(cc1Br)CCC2 | 82% (active)
10 | CCC(C)CNCCCCCNc1cc(OC)cc2cccnc12 (centres undefined) | 57%
11 | CNC(=O)NC(c1cc(OC)c(OC)c(OC)c1)c1cc2c(cc1O)OCO2 (centres undefined) | -15%
12 | CCCCCCCSCc1nc2ccccc2c(C)[n+]1[O-] | 98% (active)
13 | Cc1[nH]c(=O)[nH]c(=O)c1CN(C)Cc1cc(Cl)cc(Cl)c1O | 43%
14 | O=C(N/C(=C\c1cccc([N+](=O)[O-])c1)c1nc2ccccc2s1)c1ccccc1 | 98% (active)
15 | CC1NS(=O)(=O)N(C)C1=O (centres undefined) | -13%
16 | Cc1csc2[n+]1C(=O)/C(=C\c1ccc([N+](=O)[O-])cc1)S2 | 67%
17 | CC(C)c1ccc2c(c1)CCC1C(C)(C(=O)O)CCCC21C (centres undefined) | 98% (active)
18 | COc1ncnc2nc(SC)[nH]c12 | -2%
19 | CCN(CC)C(=O)CCCCC(=O)OC(C)C | -1%

From PubChem BioAssay (NCI)
